Data on 25 molecules can be found in PubChem BioAssay (Tox21).

Several values for one entry are separate records, joined by “and”; a condition that tells them apart may be missing. Equal values may be shown once. Results filed as inconclusive are left out. Some compounds were tested as several samples or in several runs, with calls that do not always agree. Activity calls are given as the source filed them. Unless noted, calls come from the whole dose curve; as a rule, active = well fitted curve in the direction sought with a large enough effect in the repeat runs; inconclusive = weak or mixed curves; inactive = no such curve, though single readings can be large; an effect the other way counts as inactive or inconclusive.

Test [1] is described as follows: qHTS assay to identify aromatase inhibitors - cell viability counter screen (AID 743084;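 note: cells stimulated with testosterone during compound exposure; nearly all actives have a fitted effect of over 55% in size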). (qHTS replaces the single test concentration by a dilution series.)
Test [2] addresses Peroxisome proliferator-activated receptor gamma (Homo sapiens) (UniProt P37231). The test can be described thus: qHTS assay to identify small molecule agonists of the peroxisome proliferator-activated receptor gamma (PPARg) signaling pathway (AID 743094; active = well fitted activation curve with a large enough effect in the signal ratio in the repeat runs, not every such curve was filed as active; the % refers to the signal ratio). Put shortly: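 Stably transfected HEK293H cells (GeneBLAzer PPARg UAS-bla) were incubated with test substances for 17 h at 37C after a 5 h pre-incubation; beta-lactamase activity was then detected by FRET substrate fluorescence.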

The nature of test [3]: qHTS assay to identify small molecule phospholipidosis (PLD) inducers (AID 1259344; active = well fitted curve in the direction sought with a large enough effect; an effect the other way counts as inactive or inconclusive). The method in brief: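 Phospholipidosis is scored by imaging LipidTOX-stained pits in HepG2 cells exposed to compound for 24 h at 37 C; pit counts and integrated intensities per well and per cell serve as outputs.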
The target of test [4] is Aryl hydrocarbon receptor (Homo sapiens) (UniProt P35869). The test can be described thus: qHTS assay to identify small molecule that activate the aryl hydrocarbon receptor (AhR) signaling pathway (AID 743085).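 For activation: HG2L7.5c1 human HepG2 liver cells with stably integrated DRE-driven firefly reporter; series mostly up to about 70 µM.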 Note: nearly all actives have a fitted effect of over 15% in size. Note: potency is the fitted concentration of half-maximal effect. The method in brief:
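Compounds were tested in HepG2 hepatocellular carcinoma cells harbouring a stably integrated luciferase gene under control of 20 DREs. Increased reporter signal after 24 h treatment at 37C was taken as AhR activation.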

Test [5] is described as follows: qHTS assay to identify small molecule that activate the aryl hydrocarbon receptor (AhR) signaling pathway - cell viability counter screen (AID 743086). Note: nearly all actives have a fitted effect of over 45% in size. Note: potency is the fitted concentration of half-maximal effect. The method in brief: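 Cytotoxicity counter screen: CellTiter-Fluor signal (30 min, 37 C) in 4000 HepG2 cells/well carrying the DRE-luciferase reporter, following 24 h compound exposure at 37 C.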
Test [6] has as its target Nuclear receptor subfamily 1 group I member 2 (Rattus norvegicus) (UniProt Q9R1A7). The test can be described thus: Rat pregnane X receptor (rPXR) activation by small molecules, qHTS assay (AID 1346983). Note: nearly all actives have a fitted effect of over 20% in size. To be noted: rPXR luciferase reporter cells, One-Glo luminescence, 24 h; max activation: stronger effect = higher value. The method in brief:
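Luminescent readout (One-Glo luciferase, 30 min room temperature) followed 24 hr compound treatment at 37 C of rPXR cells plated 2,000 per well and preincubated 5hr; qHTS format with compounds delivered in DMSO.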

For test [7], the target named is Nuclear receptor subfamily 1 group I member 2 (Homo sapiens) (UniProt O75469). The test is described as follows: CYP3A4 induction through human pregnane X receptor (PXR) by small molecules, qHTS assay (AID 1346984). Note: nearly all actives have a fitted effect of over 40% in size. Note: potency is the fitted concentration of half-maximal effect. The method in brief:
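DPX-2 reporter cells; 24h cpd, 37C; Luciferin-IPA 3uM final x3h; One-Glo 30 min RT; lumi read.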

For test [8] the target is unchanged. The test can be described thus: Human pregnane X receptor (PXR) activation by small molecules, qHTS assay (AID 1346985). Note: nearly all actives have a fitted effect of over 40% in size. Note: potency is the fitted concentration of half-maximal effect. Put shortly: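 DPX-2 cells (HepG2 co-transfected with a PXR response element and a CYP3A4-promoter luciferase construct) were seeded at 2,000 per well, rested 5 hr at 37C, then exposed to DMSO-dissolved compounds for 24 hr. Activation was read as luciferase luminescence.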
% is set by controls: 0 for no effect and ±100 for the full control effect.

Nuclear receptor subfamily 1 group I member 2 (Rattus norvegicus), sequence (Q9R1A7 whole entry, looked up): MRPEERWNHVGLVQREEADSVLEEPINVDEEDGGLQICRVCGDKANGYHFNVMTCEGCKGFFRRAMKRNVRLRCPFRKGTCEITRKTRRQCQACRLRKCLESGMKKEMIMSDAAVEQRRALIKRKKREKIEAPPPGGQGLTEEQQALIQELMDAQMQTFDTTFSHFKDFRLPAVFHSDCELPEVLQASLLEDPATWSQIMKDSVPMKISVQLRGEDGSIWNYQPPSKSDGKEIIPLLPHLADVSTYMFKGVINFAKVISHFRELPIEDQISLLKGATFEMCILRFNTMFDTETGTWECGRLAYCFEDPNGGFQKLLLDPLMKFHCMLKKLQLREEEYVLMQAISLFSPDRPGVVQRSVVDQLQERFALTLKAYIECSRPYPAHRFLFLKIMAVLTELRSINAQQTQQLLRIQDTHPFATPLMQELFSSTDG
Aryl hydrocarbon receptor (Homo sapiens), sequence (P35869 whole entry, looked up): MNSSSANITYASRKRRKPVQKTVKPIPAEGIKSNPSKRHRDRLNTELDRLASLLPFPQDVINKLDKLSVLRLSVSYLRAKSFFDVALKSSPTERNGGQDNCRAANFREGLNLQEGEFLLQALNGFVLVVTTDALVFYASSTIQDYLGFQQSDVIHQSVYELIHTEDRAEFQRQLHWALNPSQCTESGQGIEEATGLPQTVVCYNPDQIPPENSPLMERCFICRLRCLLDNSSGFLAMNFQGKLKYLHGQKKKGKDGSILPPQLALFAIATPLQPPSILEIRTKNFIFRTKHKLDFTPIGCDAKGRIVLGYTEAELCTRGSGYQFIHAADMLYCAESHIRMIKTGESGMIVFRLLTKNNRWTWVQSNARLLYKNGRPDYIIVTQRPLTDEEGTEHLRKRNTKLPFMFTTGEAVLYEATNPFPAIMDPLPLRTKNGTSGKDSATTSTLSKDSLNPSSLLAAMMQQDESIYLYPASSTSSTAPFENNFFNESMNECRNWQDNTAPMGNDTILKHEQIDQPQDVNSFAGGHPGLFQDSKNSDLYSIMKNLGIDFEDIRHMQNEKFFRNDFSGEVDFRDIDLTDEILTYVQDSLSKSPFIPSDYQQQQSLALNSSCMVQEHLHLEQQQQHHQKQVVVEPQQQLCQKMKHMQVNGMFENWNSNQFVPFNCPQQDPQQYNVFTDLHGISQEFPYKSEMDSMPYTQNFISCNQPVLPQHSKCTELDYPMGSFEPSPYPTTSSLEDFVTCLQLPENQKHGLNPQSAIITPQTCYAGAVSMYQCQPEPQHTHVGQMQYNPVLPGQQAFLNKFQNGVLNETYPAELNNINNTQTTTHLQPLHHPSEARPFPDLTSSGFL
Peroxisome proliferator-activated receptor gamma (Homo sapiens), sequence (P37231 whole entry, looked up): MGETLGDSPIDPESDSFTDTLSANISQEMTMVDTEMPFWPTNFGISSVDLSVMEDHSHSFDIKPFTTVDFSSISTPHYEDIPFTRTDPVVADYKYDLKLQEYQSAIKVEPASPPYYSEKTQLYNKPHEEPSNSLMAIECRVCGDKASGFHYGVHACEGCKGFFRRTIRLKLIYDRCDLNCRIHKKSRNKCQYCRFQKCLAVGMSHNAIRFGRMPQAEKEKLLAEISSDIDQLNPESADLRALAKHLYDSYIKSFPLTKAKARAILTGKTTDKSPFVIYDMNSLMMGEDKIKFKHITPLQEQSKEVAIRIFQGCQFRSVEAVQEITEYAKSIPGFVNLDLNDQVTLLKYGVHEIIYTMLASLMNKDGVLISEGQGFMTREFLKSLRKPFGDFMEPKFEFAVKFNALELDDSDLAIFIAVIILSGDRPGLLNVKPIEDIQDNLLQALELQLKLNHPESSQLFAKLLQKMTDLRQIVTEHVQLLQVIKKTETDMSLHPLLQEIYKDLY

In the case of `C=C1/C(=C\C=C2/CCC[C@]3(C)[C@@H]([C@H](C)OCCC(C)(C)O)CC[C@@H]23)C[C@@H](O)C[C@@H]1O`, the Potency result in test [1], in test [2] and in test [3] was “inactive” in each case.
Regarding `COC(=O)C1=C(C)NC(C)=C(C(=O)O[C@H]2CCN(Cc3ccccc3)C2)[C@H]1c1cccc([N+](=O)[O-])c1`, the Potency result in test [4] and in test [3] was “inactive” each time. Also, the Potency in test [5] was 29.8 µM (active).
Turning to `CN(C)CCC=C1c2ccccc2C(C)(C)c2ccccc21`, the Potency entry in test [1] and in test [4] was “inactive” throughout. The max activation in test [6] was 6.91% (inactive). Also, the Potency was 22.4 µM (active) in test [7] and 25.1 µM (active) in test [8].
Take `C#C[C@]1(OC(C)=O)CC[C@H]2[C@@H]3CCC4=CC(=O)CC[C@@H]4[C@H]3CC[C@@]21C`: the Potency result in test [5] and in test [2] was “inactive” in each case. The PLD induction in test [3] was 1.06% [at 7.66 µM] (inactive).
On to `CCC(=O)c1ccc2c(c1)N(CCCN1CCN(CCO)CC1)c1ccccc1S2`, for which, in test [1], the Potency result was “inactive”. Also, in test [6], the max activation is -17.5% (inactive). Moreover, the Potency in test [7] was 14.1 µM (active); in test [8], 25.1 µM (active).
With `COc1ccc2c(c1)OC(C)(C)C(c1ccccc1)C2c1ccc(OCCN2CCCC2)cc1` (centres undefined), the Potency result in test [1], in test [4] and in test [7] was “inactive” throughout. In addition, in test [6], the max activation was -6.65% (inactive). The Potency in test [8] is 15.8 µM (active).
In the case of `O=P(O)(O)C(O)(Cc1cnc2ccccn12)P(=O)(O)O`, the Potency entry in test [1], in test [2] and in test [3] was “inactive” each time.
For the molecule `C[C@]12CCC(=O)C[C@@H]1CC[C@@H]1[C@@H]2CC[C@]2(C)C=CC[C@@H]12`, the Potency entry in test [1], in test [5], in test [2], in test [7] and in test [8] was “inactive” in each case. For the same molecule, the max activation in test [6] is -0.035% (inactive).
Consider `Cc1ccc(/C(=C\CN2CCCC2)c2cccc(/C=C/C(=O)O)n2)cc1`, for which the Potency entry in test [5] and in test [3] was “inactive” throughout.
As to `Cn1nnnc1SCC1=C(C(=O)O)N2C(=O)[C@@H](NC(=O)[C@H](O)c3ccccc3)[C@H]2SC1`, the Potency result in test [1], in test [5], in test [2] and in test [3] was “inactive” each time.
With `CC(CN(C)C)CN1c2ccccc2S(=O)(=O)c2ccccc21` (centres undefined), the Potency entry in test [4], in test [2] and in test [3] was “inactive” in each case.
With `CN1[C@@H]2CC[C@H]1CC(OC(c1ccccc1)c1ccccc1)C2` (some centres undefined), the Potency result in test [1], in test [4], in test [5], in test [2] and in test [8] was “inactive” each time. Moreover, the max activation in test [6] was -1.01% (inactive) and 0.643% (inactive) and -2.69% (inactive). In addition, the Potency result in test [7] was “inactive and 14.1 µM (active)”.
For `O=C(NOC[C@H](O)CO)c1ccc(F)c(F)c1Nc1ccc(I)cc1F`, the Potency result in test [1], in test [5], in test [2] and in test [3] was “inactive” each time.
As for `CC(C)N1CCN(c2ccc(OC[C@H]3CO[C@](Cn4cncn4)(c4ccc(Cl)cc4Cl)O3)cc2)CC1`, the Potency result in test [1], in test [2] and in test [7] was “inactive” throughout. Further, the max activation in test [6] is -0.695% (inactive). Moreover, the Potency in test [8] is 5.62 µM (active).
Turning to `Nc1ccc(S(=O)(=O)Nc2ncccn2)cc1`, in test [6], the max activation was -1.29% (inactive). Moreover, the Potency result in test [7] and in test [8] was “inactive” each time.
On to `CC(O)[C@H]1CC[C@H]2[C@@H]3CC[C@@H]4C[C@@H](O)CC[C@]4(C)[C@H]3CC[C@]12C` (some centres undefined), for which the Potency entry in test [1], in test [4], in test [2], in test [7] and in test [8] was “inactive” each time. Moreover, the max activation in test [6] is 2.94% (inactive).
Regarding `CNC(C)CCC=C(C)C` (centres undefined), the Potency result in test [1], in test [5], in test [2], in test [7] and in test [8] was “inactive” each time. The max activation in test [6] is 2.06% (inactive).
Take `CN1CCN(CCCN2c3ccccc3Sc3ccccc32)CC1`: the Potency result in test [4] and in test [3] was “inactive” throughout.
For the molecule `C=C1C(=C/C=C2\CCC[C@]3(C)[C@@H]([C@H](C)/C=C/[C@H](C)C(C)C)CC[C@@H]23)C[C@@H](O)C[C@@H]1O`, the Potency entry in test [5] and in test [3] was “inactive” throughout.
Take `C=C[C@]1(C)C[C@@H](OC(=O)CO)[C@]2(C)[C@H](C)CC[C@]3(CCC(=O)[C@H]32)[C@@H](C)[C@@H]1O`: the Potency result in test [1], in test [5], in test [2] and in test [3] was “inactive” each time.
Consider `CN1[C@@H]2CCC[C@H]1CC(NC(=O)c1nn(C)c3ccccc13)C2` (some centres undefined), for which the Potency result in test [4], in test [5], in test [2] and in test [3] was “inactive” throughout.
As to `C[C@H]1C[C@H]2[C@@H]3CCC4=CC(=O)C=C[C@]4(C)[C@@]3(F)[C@@H](O)C[C@]2(C)[C@@]1(O)C(=O)CCl`, the Potency in test [4] is 6.68 µM (active). Also, the Potency entry in test [3] is “inactive”.
As for `COc1cc(NCCCC(C)N)c2ncccc2c1` (centres undefined), the Potency entry in test [5], in test [2] and in test [3] was “inactive” each time.
For the molecule `COc1ccc(C(=O)Nc2ccccc2CCC2CCCCN2C)cc1` (centres undefined), the Potency result in test [4], in test [2] and in test [3] was “inactive” throughout.
Regarding `CCCC1([C@H](O)C/C=C/[C@H]2[C@H](O)CC(=O)[C@@H]2CCCCCCC(=O)OC)CCC1`, the Potency result in test [4] was “inactive”. Moreover, the PLD induction in test [3] is 0.112% [at 7.66 µM] (inactive).
